Assay outcomes: PubChem BioAssay, National Center for Advancing Translational Sciences (NCATS)
Only some compounds are listed: those with a hit (about 19% of all), similar ones and a draw of the others.
Pf growth 96h – Primary qHTS for delayed death inhibitors of the malarial parasite plastid, 96 hour incubation; P. falciparum luciferase reporter growth, 96 h; actives 6.9% (n = 320,000); Potency, µM (highest dose often 28.7 µM), hits mostly inhibitors
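Readout is luminescence from an integrated firefly luciferase in P. falciparum. Red cells, 2% hematocrit and 0.05% parasitemia final, were cultured with compound through two parasite generations (96 hours) at 37 C, 5% CO2.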
Cycloheximide cs – Cycloheximide Counterscreen for Small Molecule Inhibitors of Shiga Toxin | cell reporter, cycloheximide protein synthesis inhibition counterscreen | max response, % | actives 12% (n = 300,000) | AID 2314, 2010; in the data active = max response mostly above about 13%, no sharp cut-off; inactive = mostly below about 14%; note: read at 38.3 µM for the half of the compounds with a filed dose
AMA1-RON2 inh – qHTS for Inhibitors of AMA1-RON; Towards Development of Antimalarial Drug Lead: Primary Screen | Plasmodium falciparum AMA1 (3D7) - RON2 peptide interaction | AlphaScreen AMA1-biotinylated RON2 peptide binding | Potency, µM (titrated, usually from 58.2 µM), actives largely listed as inhibitors | actives 0.2% (n = 360,000) | AID 720542, 2013; note: nearly all actives have a fitted effect of over 45% in size
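AMA1 (3D7) with his tag at 25 nM final met compounds first, then biotinylated RON2 peptide at 25 nM; detection used donor plus acceptor beads, 10 µg/mL apiece, read by AlphaScreen after 30 min at room temperature.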
Shiga inhibitor – A qHTS for Small Molecule Inhibitors of Shiga Toxin; AID 2315, 2010; actives 9.2% (n = 290,000); Vero cells, Shiga toxin protein synthesis inhibition reporter; inhibition, % at 38.7 µM; in the data active = inhibition mostly above about 28%, no sharp cut-off; inactive = mostly below about 43%
SARS PLpro yeast – qHTS of Yeast-based Assay for SARS-CoV PLP; actives 0.19% (n = 330,000); S. cerevisiae expressing SARS-CoV PLpro, growth rescue; AID 485353, 2010; Potency, µM (top dose mostly 32.9 µM), most hits filed as activators; calls by dose curve; note: nearly all actives have a fitted effect of over 55% in size
Pf growth 48h – Primary qHTS for delayed death inhibitors of the malarial parasite plastid, 48 hour incubation; Potency, µM (series often up to 28.7 µM), usual class: inhibitors; AID 504832, 2011; P. falciparum luciferase growth in erythrocytes, 48 h; actives 5.9% (n = 310,000)
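Cell-based growth assay: transgenic P. falciparum expressing firefly luciferase, cultured in red cells within RPMI 1640 containing 0.5% w/v Albumax, 24 mM bicarbonate and gentamycin. A drop in luciferase activity indicates inhibition.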
Each line names hits and unclear results; the compound was inactive in the other large screens; ! = not active in a repeat. Unless noted, calls come from the whole dose curve; as a rule, active = well fitted curve in the direction sought with a large enough effect; inconclusive = small, poorly fitted or top-dose-only effect, or another doubt; inactive = no such curve, though single readings can be large; an effect the other way counts as inactive or inconclusive.

O=C(CC1Sc2ccccc2NC1=O)NCc1ccc(Cl)cc1 (centres undefined)	none
CC(C)C[C@H](N)c1nnc(S(=O)(=O)Cc2ccc(F)cc2)o1	Pf growth 96h inconclusive, Cycloheximide cs 42
COc1ccc(CNC(=O)Nc2nc(C(N)c3ccccc3)cs2)cc1 (centres undefined)	none (no result: Pf growth 96h, Cycloheximide cs, Shiga inhibitor, SARS PLpro yeast, Pf growth 48h)
Cc1ccc(NC(=O)CCNC(=O)c2ccc(Br)cc2)nc1	Cycloheximide cs 17.9, Shiga inhibitor 56.3
COc1ccc(NC(=S)N2CCC(N(C)CC3CCCO3)CC2)cc1Cl (centres undefined)	Pf growth 96h 6.57µM
COc1ccc(N/C=C\C(=O)c2ccc3c(c2)OCO3)cc1OC	Pf growth 96h 4.7µM, Cycloheximide cs 67, Shiga inhibitor 24
CC(C)NCCCCOc1ccc(Br)cc1Cl	Pf growth 48h inconclusive
CCCCC(=O)NC(=S)Nc1cccc(C(=O)O)c1	Pf growth 96h inconclusive, Shiga inhibitor 60
CCCCC(=O)NN(C)c1nc(-c2ccccc2)nnc1C(F)(F)F	none (no result: Pf growth 48h)
CCCCN(CC)CCNC(=O)c1cc2c(=O)[nH]c3ccc(C)cc3c2s1	Pf growth 48h 8.28µM
Cc1ccc(/C=C/C(=O)c2nc3ccccc3[nH]2)cc1	Pf growth 96h inconclusive, Cycloheximide cs 45, Shiga inhibitor 68
O=C(c1cc[n+]([O-])cc1)N1CCCC(N2CCN(c3cccc(C(F)(F)F)c3)CC2)C1 (centres undefined)	Pf growth 96h inconclusive, Pf growth 48h 12µM
CC(NCCC(Cc1ccccc1)c1ccco1)c1ccccc1 (centres undefined)	Pf growth 96h inconclusive, Pf growth 48h inconclusive
COc1cccc(Oc2ccc(C(F)(F)F)cc2NC(=O)C2=COCCO2)c1	Pf growth 96h 7.4µM, Pf growth 48h inconclusive
CC(=O)Nc1nc(-c2ccc(Cl)cc2)ns1	Cycloheximide cs 64, Shiga inhibitor active
O=[N+]([O-])c1ccc(N2CCCCC2)cc1NCCOc1ccccc1	Pf growth 96h 13µM, AMA1-RON2 inh inconclusive
COc1cc(O)c2c(c1)OC(C)(C)CC2=O	none
Cc1cccc(Nc2nc(N)nc(CC(=O)CSc3ccc(Cl)cc3)n2)c1	Pf growth 96h inconclusive (no result: AMA1-RON2 inh)
Cc1cc(O)cc(O)c1-c1onc(C(F)(F)F)c1-c1cscn1	none
O=C(COC(=O)COc1ccc(Cl)cc1Cl)NC1CCS(=O)(=O)C1 (centres undefined)	none (no result: Pf growth 96h, Cycloheximide cs, Shiga inhibitor, Pf growth 48h)
Cc1cc(C)c2c(CN3CCCCC3)cc(=O)oc2c1	Cycloheximide cs 11
COc1ccc(C(=O)Nc2ccc(O)c3ccccc23)cc1OC	none (no result: Pf growth 96h, Cycloheximide cs, Shiga inhibitor, SARS PLpro yeast, Pf growth 48h)
Oc1oc(-c2ccccc2)nc1C=Nc1ccccc1	Cycloheximide cs 46, Shiga inhibitor 115
CCOC(=O)N1CCN(C(=O)c2ccc(Cl)nc2)CC1	none
CCOC(=O)/C(=C/Nc1ccc(F)cc1)[N+](=O)[O-]	none
CC[C@H](C)[C@H](NC(=O)[C@H](CCC(=O)O)NC(=O)[C@@H](N)CO)C(=O)N[C@@H](CCC(N)=O)C(=O)N[C@@H](CC(C)C)C(=O)N[C@@H](CCSC)C(=O)N[C@@H](Cc1cnc[nH]1)C(=O)N[C@@H](CC(N)=O)C(=O)N[C@@H](CC(C)C)C(=O)NCC(=O)N[C@@H](CCCCN)C(=O)N[C@@H](Cc1cnc[nH]1)C(=O)N[C@@H](CC(C)C)C(=O)N[C@@H](C)C(=O)N[C@@H](CO)C(=O)N[C@H](C(=O)N[C@@H](CCC(=O)O)C(=O)N[C@@H](CCCNC(=N)N)C(=O)N[C@@H](CCSC)C(=O)N[C@@H](CCC(N)=O)C(=O)N[C@@H](Cc1c[nH]c2ccccc12)C(=O)N[C@@H](CC(C)C)C(=O)N[C@@H](CCCNC(=N)N)C(=O)N[C@@H](CCCCN)C(=O)N[C@@H](CCCCN)C(=O)N[C@@H](CC(C)C)C(=O)N[C@@H](CCC(N)=O)C(=O)N[C@@H](CC(=O)O)C(=O)N[C@H](C(=O)N[C@@H](Cc1cnc[nH]1)C(=O)N[C@@H](CC(N)=O)C(=O)N[C@@H](Cc1ccccc1)C(=O)O)C(C)C)C(C)C	none (no result: Pf growth 96h, AMA1-RON2 inh, SARS PLpro yeast, Pf growth 48h)
COc1ccc(-c2[nH]ncc2[C@@H]2C[C@H]3CN(Cc4ccccc4C)C(=O)[C@]34CCCN24)cc1	Pf growth 48h 3.3µM
O=C(NCc1cccnc1)Nc1ccc2c(c1)OCO2	Pf growth 96h inconclusive, Cycloheximide cs 27, Shiga inhibitor 128
Cc1nn(-c2nnc(NC3CCCCC3)nn2)c(C)c1Br	Pf growth 96h inconclusive, Cycloheximide cs 47, Shiga inhibitor active, Pf growth 48h inconclusive
Cc1cc(=O)oc2cc(Nc3ccccc3)ccc12	Cycloheximide cs 60, Shiga inhibitor 55
Cc1ccc(/C=C/C(=O)Nc2nc3ccccc3[nH]2)cc1	Cycloheximide cs 37, Shiga inhibitor 35
CN(C(=O)COC(=O)CSc1ccc(C(N)=O)cc1[N+](=O)[O-])C1CCCCC1	none (no result: Cycloheximide cs, Shiga inhibitor)
COc1cc(OC)c(C(=O)N(Cc2ccco2)Cc2cccs2)cc1OC	none (no result: Pf growth 96h, AMA1-RON2 inh, SARS PLpro yeast, Pf growth 48h)
